Reference: PubChem BioAssay AID1159580 (chemical genetic matrix, 2015)
“And” between values parts separate entries of the source, which are not always exact repeats. Equal values may be shown once. Screen size: about 5,500 compounds; about 2,000 (36%) were called active. Inconclusive results (about 18%) are left out. No stated cut-off is given here; in the data, active means normalized growth mostly below about 0.91 (no sharp cut-off); inconclusive means no clear call, values can overlap the other calls; inactive means mostly above about 0.92. This is one part of the list.

Assay: chemical genetic growth profiling, strain panel (AID 1159580);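 further: tested at 20 µM; growth read once vehicle control cultures reached saturation at 30 °C; 1 = growth at the plate median or of vehicle wells; lower values mean less growth of the strain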
Conditions: S. cerevisiae deletion strains, growth OD

Measured: normalized growth

COc1ccc2c(c1)c(CC(=O)OCC(=O)O)c(C)n2C(=O)c1ccc(Cl)cc1
inactive: locus YAL013W, strain DEP1, hits give low values 1.01 | locus YAL021C, strain ccr4, hits give low values 0.982 | locus YAL026C, strain drs2, hits give low values 1.01 | locus YAL030W, strain snc1, hits give low values 0.99 | locus YBL061C, strain skt5, hits give low values 1 | locus YBR009C, strain hhf1, hits give low values 0.991 | locus YBR021W, strain FUR4, hits give low values 1.01 | locus YBR023C, strain chs3, hits give low values 1.01 | locus YBR171W, strain sec66, hits give low values 0.978 | locus YBR229C, strain ROT2, hits give low values 1.02 | locus YBR231C, strain swc5, hits give low values 0.973 | locus YBR279W, strain paf1, hits give low values 1.01 | locus YCL011C, strain gbp2, hits give low values 1.02 | locus YCL016C, strain dcc1, hits give low values 1.01 | locus YCL029C, strain bik1, hits give low values 1.04 | locus YCL069W, strain vba3, hits give low values 1 | locus YCR088W, strain abp1, hits give low values 1.01 | locus YDL005C, strain med2, hits give low values 0.979 | locus YDL035C, strain GPR1, hits give low values 1.02 | locus YDL040C, strain nat1, hits give low values 0.995 | locus YDL074C, strain BRE1, hits give low values 1.01 | locus YDL101C, strain DUN1, hits give low values 1.02 | locus YDL134C, strain PPH21, hits give low values 1.02 | locus YDL185W, strain tfp1, hits give low values 1.02 | locus YDL192W, strain arf1, hits give low values 1.02 | locus YDR001C, strain nth1, hits give low values 1.01 | locus YDR069C, strain doa4, hits give low values 0.996 | locus YDR101C, strain arx1, hits give low values 1.02 | locus YDR137W, strain rgp1, hits give low values 1.02 | locus YDR150W, strain NUM1, hits give low values 1.02 | locus YDR159W, strain sac3, hits give low values 0.964 | locus YDR162C, strain NBP2, hits give low values 1.01 | locus YDR195W, strain ref2 0.939 | locus YDR297W, strain sur2, hits give low values 1 | locus YDR318W, strain mcm21, hits give low values 1.02 | locus YDR334W, strain swr1, hits give low values 1 | locus YDR335W, strain msn5, hits give low values 0.989 | locus YDR388W, hits give low values 1.01 | locus YDR392W, strain spt3, hits give low values 1.03 | locus YDR502C, strain sam2, hits give low values 1.03 | locus YEL003W, strain gim4, hits give low values 0.988 | locus YEL037C, strain rad23, hits give low values 1 | locus YEL061C, strain CIN8 (second series), hits give low values 0.995 | locus YEL061C, strain CIN8, hits give low values 1.01 | locus YER015W, strain faa2, hits give low values 1 | locus YER016W, strain bim1, hits give low values 1.01 | locus YER110C, hits give low values 1.02 | locus YER111C, strain swi4, hits give low values 0.991 | locus YER155C, strain BEM2 (second series), hits give low values 0.989 | locus YER155C, strain BEM2, hits give low values 1.01 | locus YER167W, strain BCK2, hits give low values 1.01 | locus YFR010W, strain ubp6, hits give low values 0.994 | locus YGL078C, strain dbp3, hits give low values 1.01 | locus YGL086W, strain mad1, hits give low values 1.01 | locus YGL167C, strain pmr1, hits give low values 0.987 | locus YGL173C, strain kem1, hits give low values 0.976 | locus YGL227W, strain vid30, hits give low values 0.999 | locus YGL240W, strain doc1, hits give low values 0.982 | locus YGL248W, strain PDE1, hits give low values 1.01 | locus YGL253W, strain hxk2, hits give low values 1.01 | locus YGR078C, strain PAC10, hits give low values 1.02 | locus YGR135W, strain pre9, hits give low values 1.02 | locus YGR229C, strain SMI1, hits give low values 1.02 | locus YGR252W, strain gcn5, hits give low values 0.987 | locus YHR013C, strain ard1, hits give low values 1.09 | locus YHR027C, strain rpn1, hits give low values 0.999 | locus YHR030C, strain SLT2, hits give low values 1.02 and 0.958 | locus YHR079C, strain IRE1 (second series), hits give low values 1.01 | locus YHR079C, strain IRE1, hits give low values 0.941 | locus YHR094C, strain hxt1, hits give low values 1.01 | locus YHR129C, strain ARP1, hits give low values 1 | locus YHR142W, strain chs7, hits give low values 1.01 | locus YHR200W, strain rpn10, hits give low values 1.01 | locus YIL066C, strain RNR3, hits give low values 1.02 | locus YIL073C, strain SPO22, hits give low values 1.06 | locus YIL125W, strain kgd1, hits give low values 1.01 | locus YIR030C, strain dcg1, hits give low values 1.02 | locus YJL092W, strain hpr5, hits give low values 0.981 | locus YJL095W, strain BCK1 (second series), hits give low values 1.01 | locus YJL095W, strain BCK1, hits give low values 1.05 and 0.968 | locus YJL115W, strain asf1, hits give low values 0.992 | locus YJL129C, strain trk1, hits give low values 0.979 | locus YJL134W, strain LCB3, hits give low values 1.01 | locus YJL154C, strain vps35, hits give low values 0.992 | locus YJL164C, strain tpk1, hits give low values 1.03 | locus YJL166W, strain qcr8, hits give low values 0.974 | locus YJL168C, strain set2, hits give low values 1.01 | locus YJL187C, strain SWE1 (second series), hits give low values 1.03 | locus YJL187C, strain SWE1, hits give low values 1.01 | locus YJR043C, strain POL32, hits give low values 1.03 | locus YJR066W, strain TOR1, hits give low values 0.89
